Reference: PubChem BioAssay AID588849 (Broad Institute, 2011)
Potency and affinity values are given separately. Active and inactive are the calls of the source. The rule behind the calls is not given here.

Target: CAAX prenyl protease 2 (Homo sapiens) (UniProt Q9Y256)
Assay: inhibition of Ras-converting CAAX protease Rce1 – biochemical, yeast membranes, quenched-peptide fluorescence, cherry-pick, dose response (AID 588849)
Details: yeast membrane fractions expressing human Rce1, quenched-peptide fluorescence, 4 h; series mostly up to 10 µM; activity change, negative = inhibition: at the top concentration

Sequence of CAAX prenyl protease 2 (Homo sapiens) (Q9Y256 whole entry, looked up): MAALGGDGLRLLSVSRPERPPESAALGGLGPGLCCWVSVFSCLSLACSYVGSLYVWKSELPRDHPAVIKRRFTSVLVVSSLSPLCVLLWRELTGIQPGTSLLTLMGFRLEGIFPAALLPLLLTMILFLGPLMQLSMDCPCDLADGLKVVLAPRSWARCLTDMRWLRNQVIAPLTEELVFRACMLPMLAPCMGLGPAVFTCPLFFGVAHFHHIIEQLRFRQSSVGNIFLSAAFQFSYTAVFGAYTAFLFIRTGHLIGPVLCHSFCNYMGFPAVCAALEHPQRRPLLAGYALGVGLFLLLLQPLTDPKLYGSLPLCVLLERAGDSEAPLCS

Activity change, negative = inhibition, inactive:
COc1ccccc1-n1c(-c2ccccc2)c[nH]c1=S -13.2%, CCCn1c(O)c(N=NC(=O)CNC(=O)Cc2ccc(OC)cc2)c2ccccc21 -2.73%, CN1CCN(C(=S)NC(=O)c2ccccc2Cl)CC1 0.21%, CC(=O)c1c(C)[nH]c(C(=O)OCc2ccc(Br)cc2)c1C 6%, CCOC(=O)C[n+]1ccc2c([nH]c3ccccc32)c1C 7.21%, Nc1nnnn1/N=C/c1ccccc1OCc1ccc(Cl)cc1Cl -1.75%, Cc1c(C)c2ccc(OC(C)C(=O)NCCCN3CCOCC3)c(C)c2oc1=O (centres undefined) -23.6%, O=C(Nc1ccccc1N1CCOCC1)C1CCN(S(=O)(=O)c2ccc(F)cc2)CC1 -4.31%, COc1ccc(Cl)cc1C(=O)Nc1ccc2c(c1)OCO2 -7.6%, COc1ccc(C(CNC(=O)COc2cc(C)c(Cl)c(C)c2)N2CCCCC2)cc1 (centres undefined) -12.7%, COc1ccc(/C=N/NC(=O)c2ccc(Cl)cc2)cc1COC(C)=O -20.8%, c1ccn2cc(-c3ccc4c(c3)OCCO4)nc2c1 -9.91%, O=c1c(-c2nnc(SCc3ccc(Cl)c(Cl)c3)o2)cccn1Cc1ccccc1 -95.5%, Cn1c(CCNS(=O)(=O)c2ccccc2)nnc1SCc1cccnc1 -5.95%, CCOc1ccc(C2C(C(=O)OC)=CN(C(C)c3ccccc3)C=C2C(=O)OC)cc1 (centres undefined) -3.39%, O=C(C1=C[C@@H](C2CC2)C[C@@H](OCc2ccc(CO)cc2)O1)N1CCN(Cc2ccccc2)CC1 3.16%, COc1ccc(C(C(=O)NC2CCCCC2)N(C(=O)c2snc(C(N)=O)c2N)c2ccc(OC)cc2OC)cc1 (centres undefined) 4.83%, O=C1CN(C(=O)NCC(=O)N2CCCC2)c2ccccc2N1 -24.5%, O=C(C(Cc1ccccc1)N1C(=O)c2ccccc2C1=O)N1c2ccccc2CCc2ccccc21 (centres undefined) -13.2%, O=C(COc1ncnc2cc([N+](=O)[O-])ccc12)NC(=O)NC1CCCCC1 0.658%, CCOc1ccc(OCC)c(NC(=O)c2nnn(CC(=O)Nc3cc(C)cc(C)c3)c2N)c1 -3.94%, CC(=O)C(C)Oc1ccc2c3c(c(=O)oc2c1)CCCC3 (centres undefined) 0.274%, Cc1ccc(C(=O)c2c3ccccc3[n+]([O-])n2CCO)cc1 -8.71%, Cc1ccc(N=Cc2c(O)n(C)c(=O)n(C)c2=O)nc1 -8.04%, CC1(C)CC2CC(C)(CN2S(=O)(=O)c2ccc(N)cc2)C1 (centres undefined) -9.72%, O=C1NC(c2ccc(Br)cc2)Nc2ccccc21 (centres undefined) 7.42%, Cc1cc(C)n(-c2nc3ccccc3c(=O)n2OCC(=O)N(C)C)n1 -10.8%, CCc1cc(=O)oc2c3c(cc(OCC(=O)NCCCC(=O)O)c12)OC(C)(C)CC3 58.4%, COc1c2ccoc2nc2c(OC)cccc12 0.486%, COc1ccc(-c2c(-c3ccsc3)oc3ccc(N4CCOCC4)cc23)cn1 -11.9%, CSC[C@H](NC(=O)COc1cc2c(c3oc(=O)cc(C)c13)CCC(C)(C)O2)C(=O)O 8.43%, CCCNC(=O)c1c(N)n(-c2ccc(S(N)(=O)=O)cc2)c2nc3ccccc3nc12 -168%, COc1ccc2[nH]c(C(=O)NCCCn3ccnc3)cc2c1 -14.6%, Cc1cc2nn(-c3cccc4ccccc34)nc2cc1NC(=O)c1cccs1 95.4%, CC(=O)c1c(O)cc(O)c(C(C)=O)c1O -7.79%, O=C(Nc1cccc(-c2cn3ccccc3n2)c1)C1CC1 -8.07%, COc1ccc(-c2nc(CC(=O)O)cs2)cc1OC -9.08%, COCCN1C(=O)/C(=C/c2ccc(Oc3ccc([N+](=O)[O-])cn3)c(OC)c2)SC1=Nc1ccccc1 -9.83%, Cc1cccc2sc(N(CCN(C)C)C(=O)c3ccc4ccccc4c3)nc12 -27%
